In PubChem BioAssay AID488922 (Johns Hopkins Ion Channel Center, 2010):
In all, about 310,000 compounds went through this assay and about 3,800 (1.2%) were called active.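 The calls were made as follows: active = ratio B-score over 3 SD below the library mean, with starting fluorescence within 5 SD of its mean; inactive = the rest, inconclusive results apart.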 The sample as a whole holds a higher share of actives than the screen did.

Biological target: Potassium channel subfamily K member 9 (Homo sapiens) (UniProt Q9NPC2)
Sequence (Q9NPC2 whole entry, looked up): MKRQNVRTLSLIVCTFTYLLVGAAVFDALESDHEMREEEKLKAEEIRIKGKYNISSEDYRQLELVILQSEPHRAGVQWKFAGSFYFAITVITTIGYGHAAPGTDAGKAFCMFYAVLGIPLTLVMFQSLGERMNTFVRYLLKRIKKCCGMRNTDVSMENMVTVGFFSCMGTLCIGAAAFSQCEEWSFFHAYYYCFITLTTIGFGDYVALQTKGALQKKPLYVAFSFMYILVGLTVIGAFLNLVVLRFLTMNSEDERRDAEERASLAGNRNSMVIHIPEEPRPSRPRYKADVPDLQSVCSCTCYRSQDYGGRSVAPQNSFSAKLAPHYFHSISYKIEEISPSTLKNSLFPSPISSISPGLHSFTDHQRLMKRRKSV
Test: blockers of human TASK-3 (KCNK9) channel – HEK293 cells, thallium flux, primary screen (AID 488922);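 as to B-score: negative B-score means less thallium flux so channel inhibition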
Conditions: HEK293 KCNK9, FluxOR thallium flux fluorescence, at 10 µM; stronger effect = lower value

| SMILES | B-score |
| --- | --- |
| COc1ccc(C2Nc3ccccc3C(=O)N2c2ccc(F)cc2)cc1Cn1nnc2ccccc21 (stereo not drawn) | inactive |
| CC(CC(=O)O)CC(=O)NNC(=O)c1cccc(Br)c1 (stereo not drawn) | inactive |
| CS(=O)(=O)N(CC(=O)Nc1ccc(F)cc1)C1CCCCC1 | inactive |
| O=C(c1ccccc1)C(Cn1cncn1)C(Sc1ccccc1)c1ccccc1 (stereo not drawn) | inactive |
| COc1cc(C(=S)N2CCOCC2)cc(OC)c1OC(=O)c1cc([N+](=O)[O-])cc([N+](=O)[O-])c1 | inactive |
| O=c1c([N+](=O)[O-])cc(C(F)(F)F)cn1Cc1cccc(Cl)c1 | inactive |
| CCN(C(=O)COc1ccc(C(=O)c2ccccc2)cc1)c1ccccc1 | -8.43 (active) |
| O=C(N/N=C/c1c[nH]c2ccccc12)c1cc2ccccc2o1 | inactive |
| O=C(COC(=O)c1ccccc1SCC(=O)NC1CCCCC1)NC1CCCCC1 | inactive |
| COCc1cc(C(C)=O)ccc1OC | inactive |
| COc1ccc(OC)c(C(c2nnnn2C(C)(C)C)N2CCc3ccccc3C2)c1 (stereo not drawn) | inactive |
| Cc1ccc(OCCNC(=O)CN2C(=O)NC3(CCCC3)C2=O)cc1 | inactive |
| COc1ccc2c(c1)C(c1cccs1)=NNC(c1cccnc1)=N2 | -13 (active) |
| CC1(C)C(C=C(Cl)Cl)C1C(=O)N(Cc1ccc(Cl)cc1)C1CCS(=O)(=O)C1 (stereo not drawn) | inactive |
| COC(=O)c1cc2nc(-c3ccccc3)cc(C(F)(F)F)n2n1 | inactive |
| O=c1cc(Cl)c2ccccc2n1-c1ccccc1 | inactive |
| Cc1c(C(=O)N2CCCc3ccccc32)sc2nc(-c3ccccc3)cn12 | -6.69 (active) |
| O=C(COc1ccc(F)cc1)N(CC1=CCS(=O)(=O)C1)c1ccccc1 | inactive |
| CC(=O)c1ccc(NC(=O)CCNS(=O)(=O)c2cc(Br)cnc2N)cc1 | inactive |
| O=C(NCc1ccccc1)c1onc(CSc2ccncc2)c1C(=O)NCc1ccccc1 | inactive |
| Cc1ccc(S(=O)(=O)N2CCN(C(=O)c3ccc(-n4cncn4)c([N+](=O)[O-])c3)CC2)cc1 | inactive |
| CCCCCCCCC(=O)NCCOc1ccccc1 | inactive |
| Cc1cccc(N2CCN(C(c3ccc(N(C)C)cc3)c3nnnn3C(C)(C)C)CC2)c1C (stereo not drawn) | -7.3 (active) |
| O=S(=O)(Cc1nnnn1-c1ccc(Br)cc1)c1ccc(F)cc1 | inactive |
| Cc1cc2ccccn2c1C(=O)c1cccc(F)c1 | -13.4 (active) |
| CN(C)c1ccc(C(CNC(=O)c2ccc(F)cc2)c2c[nH]c3ccccc23)cc1 (stereo not drawn) | -13 (active) |

| SMILES | B-score |
| --- | --- |
| Cc1cccc(C(=O)Nc2ccc(C(=O)N/N=C/c3cccc(C)n3)cc2)c1 | inactive |
| COc1cccc(-c2cc3nc4c(c(N5CCC6(CC5)OCCO6)n3n2)CCCC4)c1 | -9.24 (active) |
| COc1cccc(COc2ccc(N(C)S(=O)(=O)c3ccccc3)cc2)c1 | -14.1 (active) |
| Cc1cccc(NC(=O)CSc2nnc(CCCCCNC(=O)OC(C)(C)C)o2)c1C | inactive |
| CCCCCC(=O)N1CCN(S(=O)(=O)c2ccc3c(c2)OCCCO3)CC1 | inactive |
| O=C(c1ccccc1Cl)N(Cc1ccccc1F)N1C(=O)CCCC1=O | inactive |
| COc1cccc(NC(=O)N2CCCC2C(=O)NC2CCCCC2)c1 (stereo not drawn) | inactive |
| COc1cccc(CNS(=O)(=O)c2ccc3c(c2)N(C(C)=O)CCS3)c1 | inactive |
| COc1ccc(-c2nc(N)ncc2-c2ccc(Cl)cc2)c(O)c1 | inactive |
| O=C(CN1C(=O)c2ccccc2C1=O)NCc1ccc(C(=O)O)cc1 | inactive |
| CC1CCCN(CCCNC(=O)CN2C(=O)COc3ccc(S(=O)(=O)N4CCOCC4)cc32)C1 (stereo not drawn) | inactive |
| COc1ccc(C(C)C)cc1S(=O)(=O)Nc1ncn[nH]1 | inactive |
| CC(C)OCCCNC(=O)c1ccc(C2SCC(=O)N2Cc2ccco2)cc1 (stereo not drawn) | inactive |
| CCN(CC)CCNC(=O)c1ccc(NC(=O)c2c(F)cccc2Cl)cc1 | inactive |
| Brc1ccc(-c2noc(-c3ccccc3)n2)o1 | inactive |
| Nc1c(-c2ccccc2)nnn1Cc1ccccc1 | inactive |
| CCOc1ccc(N(C)Cc2cc(=O)oc3ccc(OC)cc23)cc1 | inactive |
| CCN(CC)C(=O)CC1(c2ccccc2OC)CCOC(C(C)C)C1 (stereo not drawn) | -8.7 (active) |
| COc1ccc(C)cc1NC(=O)CNCc1cccs1 | inactive |
| CCC[C@@H]1C[C@@]1(CCC)[C@@H](NC(=O)c1ccccc1)c1ccc(C(=O)OC)cc1 | inactive |
| Cc1ccc(CN(C(=O)c2sc3ccccc3c2Cl)C2CCS(=O)(=O)C2)cc1 (stereo not drawn) | -7.41 (active) |
| C=CCNC(=O)COC(=O)c1ccccc1C(=O)N(C)C1CCCCC1 | -6.84 (active) |
| Cc1ccc(C2=NN(C)c3nc4ccccc4n3C2)cc1 | -8.17 (active) |
| COc1ccccc1NC(=O)C1=C(C)Nc2nc3ccccc3n2C1c1cccs1 (stereo not drawn) | inactive |
| COc1ccc2[nH]c(=O)c(C3c4cc(OC)c(OC)cc4CCN3C(=O)c3ccco3)cc2c1 (stereo not drawn) | inactive |
| CC1CCC(NC(=O)CNC(=O)c2ccc3ccccc3c2)CC1 (stereo not drawn) | inactive |

| SMILES | B-score |
| --- | --- |
| Cc1cc(C)c(C)c(S(=O)(=O)N2CCN(C(=O)c3ccc4c(=O)n5c(nc4c3)CCC5)CC2)c1C | inactive |
| COc1ccc(NC(=O)c2cc3nc(-c4ccccc4)cc(C)n3n2)cc1OC | inactive |
| Oc1ccccc1CN1CCN(C(c2ccccc2)c2ccccc2)CC1 | inactive |
| FC(F)(F)c1cc(-c2ccco2)nc(NCc2ccc(Cl)cc2)n1 | -8.22 (active) |
| O=C(CSc1ccccc1)Nc1cc(Cl)ccc1Oc1ccccc1 | -8.08 (active) |
| CCCCC(=O)NNC(=S)NC(=O)C(c1ccccc1)c1ccccc1 | inactive |
| Cc1ccc(SCC2=NNC(=O)C2)cc1 | inactive |
| Cc1ccc(N/N=C2\COC(C)(C)CC2=O)cc1 | inactive |
| O=C(COc1ccc2ccccc2c1)N1CCN(C(=O)c2cccs2)CC1 | inactive |
| CCC(C)c1ccc(NC(=S)N2CCCC2)cc1 (stereo not drawn) | inactive |
| CSc1cccc(NC(=S)N(Cc2ccccc2)Cc2ccccn2)c1 | inactive |
| O=C(COC(=O)C1CC2C=CC1C2)Nc1ccccc1 (stereo not drawn) | inactive |
| Cc1ccc(N2CC(C(=O)Nc3ccc(S(=O)(=O)N4CCCC4)cc3)CC2=O)cc1C (stereo not drawn) | inactive |
| CCCCCCCCn1c2c(c(=N)c3c1CCC3)CCCC2 | -14.2 (active) |
| Cc1ccc(NC(=O)CN2CCCCC2)c2c1CC(C)(C)O2 | inactive |
| CCN(C(=O)COC(=O)c1cc(NS(=O)(=O)c2ccc(Cl)c([N+](=O)[O-])c2)ccc1O)C1CCCCC1 | inactive |
| CCC1C(=O)NCCN1C(=O)c1ccc2nc(Cc3ccc(OC)cc3)oc2c1 (stereo not drawn) | inactive |
| CN(C)S(=O)(=O)N1CCC(Oc2cccc(C(=O)NCCCC3CCCC3)c2)CC1 | -14.3 (active) |
| COc1ccc(-n2ncc3c2CC(C)(C)CC3NC(=O)CCc2c(C)noc2C)cc1 (stereo not drawn) | inactive |
| O=C(NC(=S)Nc1ccc(Cl)cc1Cl)C1CC1 | inactive |
| Cc1ccc(CNC(=O)C2(C(F)(F)F)C/C(=C\Cc3ccccc3)CCCO2)o1 (stereo not drawn) | inactive |
| NC(=O)CC(NC(=O)Cc1ccc(Br)cc1)c1ccc(NC2CC3CCC2C3)c([N+](=O)[O-])c1 (stereo not drawn) | inactive |
| CN(CC(=O)Nc1ccc(S(=O)(=O)N2CCCC2)cc1)Cc1ccc(Cl)c(Cl)c1 | inactive |
| Cn1c(C(=O)OC(C(=O)NC2CCCCC2)c2ccccn2)cc2sccc21 (stereo not drawn) | inactive |
| O=C(CSc1ccc(-c2ccco2)nn1)Nc1cccc(F)c1 | inactive |
| O=S(=O)(NCc1ccc(Cl)cc1Cl)c1cccs1 | inactive |

| SMILES | B-score |
| --- | --- |
| CCCn1c(CCNc2nc(-c3ccc(OC)cc3)cs2)nc2ccccc21 | inactive |
| CCc1ccccc1NC(=S)Nc1cc(OC)c(NC(=O)C(C)C)cc1OC | inactive |
| CN(C)N=Nc1ccc2nc[nH]c2c1 | inactive |
| CC1Cc2ccccc2N1C(=O)c1cc2sccc2n1Cc1ccccc1 (stereo not drawn) | inactive |
| CC(=O)N(C1=C(Cl)C(=O)c2ccccc2C1=O)c1ccc(C(=O)O)cc1 | -6.74 (active) |
| CN1CCN(C2Cc3ccc(Cl)cc3Sc3ccc(F)cc32)CC1 (stereo not drawn) | inactive |
| CCCCC(=O)Nc1c2c(nn1-c1ccc([N+](=O)[O-])cc1)CS(=O)(=O)C2 | inactive |
| O=C(Cc1ccc(S(=O)(=O)N2CCCC2)s1)NC1CCCCCC1 | inactive |
| COc1ccc(C2=NS(=O)(=O)N(C)C(C(=O)N3CCCCC3)=C2)cc1 | inactive |
| Cc1cccc(C)c1NC(=O)c1ccc(CN2CCc3ccccc3C2)cc1 | inactive |
| Cc1cccc2cc(CN(Cc3nnnn3Cc3ccccc3)C3CCCC3)c(=O)[nH]c12 | -11.5 (active) |
| COc1ccccc1C1SCCN1C(=O)c1ccc([N+](=O)[O-])cc1 (stereo not drawn) | inactive |
| CCOC(=O)c1cc2sccc2n1Cc1ccc(C#N)cc1 | -12.8 (active) |
| O=C(c1ccc(Br)o1)N1CCN(CCOc2ccccc2)CC1 | inactive |
| COc1ccc(-c2cc(C(F)(F)F)nc(NCc3cccnc3)n2)cc1 | inactive |
| Cc1ccc(OCc2nc3ccccc3n2C)cc1 | inactive |
| CC(C)Cc1nnc(NC(=O)CN2C(=O)NC3(CCCCC3)C2=O)s1 | inactive |
| Cc1cnc(NC(=O)c2ccccn2)s1 | inactive |
| COc1ccc(-c2noc(COc3ccc(Cl)c(C)c3)n2)cc1 | inactive |
| CCC(C)(C)n1nnnc1C(c1ccc(OC)c(OC)c1)N1CCN(C(=O)c2ccco2)CC1 (stereo not drawn) | inactive |
| CN1C(=O)/C(=C/C=C2\SCCN2C)OC1=S | inactive |
| Cc1scc(C(=O)NNC(=S)NCc2ccccc2)c1C | inactive |
| Cc1ccc(S(=O)(=O)N2CCN(CC(=O)N/N=C/c3ccc(Br)s3)CC2)cc1 | inactive |
| CCOC(=O)N/N=C/c1cn(Cc2ccccc2Cl)c2ccccc12 | -9.45 (active) |
| CC1CCN(C(=O)c2ccc(CSc3ccc(Cl)cc3)cc2)CC1 | -8.16 (active) |
